The subject of the assay is VDR:RXRa (NR concentration 270 nM, RXRa partner concentration 90 nM). Description: PBM binding z-score (relative to random genomic background probes); higher = stronger binding; sequences stand for … in GC…GCGATTGACAGCGTAGAATGAAGG
On the procedure: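 Protein-binding microarray (Agilent 4x180K custom design, double-stranded 60-nt probes: 5' GC cap, 34-nt variable region, 24-nt constant primer region; full probe sequence given). Purified or IVT nuclear receptor:RXRα heterodimers (3:1 NR:RXRα, mostly 270:90 nM) or homodimers were incubated for 1 h in PBS with 2% milk and no ligand, then detected with Alexa488 antibodies. Fluorescence from o1-orientation probes (~5 replicates averaged) was converted to z-scores against 500 random hg19 background probes. Variable regions are seed direct-repeat (DR0–DR5) sites, all their single-nucleotide variants and half-site ablations.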
Consider TCTCGTAGATCAAGCAGGTTAAGAAAGCCTGAGT, for which the PBM binding z-score was -0.00505.

The sequence CATATTAGTTGACCATAAGGGCAACCGAAGCTCG displayed a PBM binding z-score of 0.551.

In turn, CGTCCAAGGCCAAAGGTCAGTGAAGAGATGACGG yielded a PBM binding z-score of 3.16.

As to TCAAGTTGGTCACGGAGGTCACACACGACGGGTA, the PBM binding z-score amounted to 5.67.

AGATTGAGGTTAAGATCAGGGAAACAGAATACAT had a PBM binding z-score of 1.42.

As for TGAATGAGGTTATAAGATCAGGGAACGTTGCAAA, the PBM binding z-score was determined as 0.749.

GGAACGAGGACAAGTTGATAGCAGAGTTTGATGG: the PBM binding z-score is 0.0641.

Regarding CGAACTAGGTCCGAACAGGACAGTGAAGGATGAT, the PBM binding z-score was -0.576.

The sequence TCAGACATGTGAAGGTAACTCAGGTACGCAGTCG showed a PBM binding z-score of 0.627.

ACTATTAGTTGAGTCGAGGGCAACCGATAGGTTG displayed a PBM binding z-score of 0.728.

In the case of CGAACTAGGTCAGAACAGGACAGAGAAGGATGAT, the PBM binding z-score is 0.496.

With AATACATGGTCACTAGGCCAGAGTAGGTACGAAT, the PBM binding z-score is -0.0294.

ATAGAAAGGTCGAGGTGAGTATAGAGAAAGGGAA: the PBM binding z-score was found to be 2.79.

Regarding CCAGACAGGTGAAAGGTAACTAAGTCTGGTACGC, the PBM binding z-score came to 0.397.

Regarding CCTCGGAGGACAGAAGGGCAGAGCTGTCCGCTTT, the PBM binding z-score is -0.902.

As for TCATATAGGTAAAGGTGAAAGGCGAACGATATGA, the PBM binding z-score was 1.14.

The sequence TCTATTAGTTGAAGGCCAACCGACGAGTCCGTTT yielded a PBM binding z-score of 1.02.

AGTCAAAGTTCATCTAGCTAACGTAAGATATGCT came in with a PBM binding z-score of 4.35.

The sequence GCCAGTTGGTCAGTAAAAGGTCACACACCGGTCG came in with a PBM binding z-score of 3.94.

With ATATGTAGGTTACATCCCGGTCATTCAGGCTATG, the PBM binding z-score came to 1.79.

Consider CCTACTGGGCCACGAAAAGTCATTGATTCAGTGA, for which the PBM binding z-score is -0.413.

Sequence CTCGAAAAGTCGTGCTCAGGTGAGTATACCAAAC registered a PBM binding z-score of -0.141.

ATCTCTAGGTAACAAGTTCAGTGATAGAGAGGAC: the PBM binding z-score was found to be 1.91.

Sequence AGAACGAGGGCAAGCTGAGTTGATAGCAGAGTAG had a PBM binding z-score of 1.37.

Turning to ACTATTAGTCGACTTAGGGCAACCGATACGACGC, the PBM binding z-score is -0.299.

ATATGTAGGTTATCGGGTCTTTCAGTTTGCGCAT showed a PBM binding z-score of 3.12.

In turn, TATACAGGGTCATAGGCCAGAGTACGAATGTCGA displayed a PBM binding z-score of 4.62.

For GCTAGCAGGCCATTTGGGACACTCAATGACGGGC, the PBM binding z-score was -0.447.

Sequence GCTAGTTGGTCAGTAAAAGGTCCCACACCGGTCG displayed a PBM binding z-score of -0.352.

TGAATGAGGTTATAAGCTCAGGGAACGTTGCAAA: the PBM binding z-score came to 0.693.

In the case of CGTCAAAGATCAACTAAGGTAACGTAAAGCACGC, the PBM binding z-score was found to be 0.78.

With GCTAGCAGGCCATTTGGGCCACTCAATGACGGGC, the PBM binding z-score is -0.859.

In turn, GCTTGTCGATCAAGGTTAAGAAAGACTAAGCTAA yielded a PBM binding z-score of -0.0633.

Regarding CGAACTAGGTCAGAACAGGACCGTGAAGGATGAT, the PBM binding z-score is -0.102.

Sequence CCTCGAAGGACAACAGGAGGTCAGAGCTGCCAGA displayed a PBM binding z-score of 1.73.

Consider AGAACTAGGGCAATGAGTTGATAGCACGGGTGGC, for which the PBM binding z-score amounted to 3.17.

CGTCCAAGTTCAGCAGGTCAGTGAAAGCGACGTG came in with a PBM binding z-score of 2.86.

The sequence GGAACGAGGCCAAAGTTGATAGCATCTGTCGACG displayed a PBM binding z-score of -0.112.

TTACCAAGGGGAGCTGAGGTCGTTGATCCAACTC returned a PBM binding z-score of 2.08.

In the case of ACAGACAGGTCAGTGAAGGTAACTCAGCTGGACG, the PBM binding z-score was 1.41.

The record behind these values is the supplement of paper PMC6555819.
